Screens: PubChem, several laboratories
This is a sample that favours compounds with a hit; in the whole collection about 0.82% have one here.
RTF Ca sens inh: cardiac RTF calcium desensitization | P19429+P45379 | actives 0.12% (n = 340,000) | inhibition, % at 7.15 µM | IANBD-labeled cardiac RTF, Ca2+ fluorescence;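 active = inhibition above the mean inhibition of all tested compounds plus 3 SD, cut at about 17% in these data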;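 note: assay run at fixed EC70 calcium of 1.6 mM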
eLon inh: E. coli protease La inhibition. P0A9M0. purified E. coli Lon protease, fluorescence polarization. inhibition, % at 7.94 µM. actives 0.42% (n = 360,000). AID 602123; in the data active = inhibition above about 13%, passing the limit was not always enough;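 note: 0% = enzyme with probe and DMSO and 100% = no enzyme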
Keap1 Nrf2 FP: disrupts human Keap1 binding to Nrf2 peptide | Q14145 | Keap1 Kelch-Nrf2 peptide fluorescence polarization, 1536-well | inhibition, % at 9.4 µM | actives 0.15% (n = 340,000); in the data active = inhibition above about 12%;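 note: human Keap1 Kelch domain with fluorescein labeled Nrf2 9mer peptide probe; 0% = neutral control wells and 100% = peptide positive control; higher means more block of Keap1 binding to Nrf2 peptide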
Target sequence (Q14145 whole entry, looked up, the tested form may be a part): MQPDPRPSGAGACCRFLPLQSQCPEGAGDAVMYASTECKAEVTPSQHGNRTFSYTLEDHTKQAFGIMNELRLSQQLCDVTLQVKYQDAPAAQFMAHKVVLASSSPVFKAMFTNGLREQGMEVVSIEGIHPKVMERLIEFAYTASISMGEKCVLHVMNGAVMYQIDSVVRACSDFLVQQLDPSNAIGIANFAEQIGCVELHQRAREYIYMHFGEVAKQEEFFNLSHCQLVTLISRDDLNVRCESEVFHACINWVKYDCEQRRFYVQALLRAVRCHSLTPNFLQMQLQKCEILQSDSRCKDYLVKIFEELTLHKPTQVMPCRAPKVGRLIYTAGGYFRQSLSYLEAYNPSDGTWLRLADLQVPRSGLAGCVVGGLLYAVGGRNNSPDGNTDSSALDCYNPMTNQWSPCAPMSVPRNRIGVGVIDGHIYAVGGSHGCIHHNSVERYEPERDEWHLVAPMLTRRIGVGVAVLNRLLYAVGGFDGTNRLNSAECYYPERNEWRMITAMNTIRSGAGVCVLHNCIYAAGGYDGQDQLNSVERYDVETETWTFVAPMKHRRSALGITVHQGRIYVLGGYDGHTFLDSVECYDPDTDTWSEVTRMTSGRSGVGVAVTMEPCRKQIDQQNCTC
LANA DNA inh: KSHV C-LANA DNA binding inhibition | inhibition, % at 9 µM | actives 0.078% (n = 340,000) | AID 504423 | MBP-C-LANA/FAM-LBS DNA binding, fluorescence polarization;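 active = highest replicate inhibition at or above 60% at 9 µM, even if other replicates fall short; inactive = all replicates below 60% inhibition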;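 note: 0% = neutral control wells and 100% = 4 µM acridine orange control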
RTF Ca sens act: increases calcium sensitivity of human cardiac regulated thin filaments; IANBD-labeled TnC RTF fluorescence at EC20 calcium; 0% EC20 calcium, 100% full calcium; activation, % at 7.2 µM; actives 0.24% (n = 340,000);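 active = activation above the mean over all tested compounds plus 3 SD, cut at about 30% in these data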;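 note: rise in fluorescence read as greater calcium sensitivity of cardiac thin filaments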
Numbers without * were called inactive; i = inactive; . = no result given; + = active, no number.

SMILES | RTF Ca sens inh | eLon inh | Keap1 Nrf2 FP | LANA DNA inh | RTF Ca sens act
CCOC(=O)/C(=C/C=C1\Sc2cc(C)c(C)cc2N1CC)C(C)=O | -209 | i | -21 | -19 | 160*
CC1=CC(=C(C#N)c2nc3ccccc3s2)C=C(C)N1c1ccc(F)cc1 | -7 | -3 | -2 | -3 | 110*
CCOC(=O)/C(=C/C=C1\Sc2ccccc2N1CC)C(C)=O | -220 | i | -59 | -9 | 128*
COc1ccc(OC)c(/C=c2\sc3nc(-c4cccs4)nn3c2=O)c1 | -2 | 11 | 11 | 24 | 50*
COc1cc(C2C=C(c3cccs3)Nc3ncnn32)cc(OC)c1OC (stereo not given) | -497 | + | 88* | 121* | 386*
O=C(Nc1ccc2c(c1)OCCO2)c1cccc(Cl)c1Cl | 1 | 4 | -2 | 0 | 39*
CC(C)(C)c1ccc(C(=O)NCc2nnc(SCC(=O)NCC3CCCO3)o2)cc1 (stereo not given) | -5 | -10 | -3 | 1 | -4
Cc1ccc(-c2nnn(CCC(=O)N3CCCCC3C)n2)cc1 (stereo not given) | 4 | -14 | -4 | -2 | -4
Oc1ccc(/C=N/N=C/c2ccc(O)c(O)c2)cc1O | -1 | 3 | -7 | 77* | 3
COc1ccc(-n2c(O)c(/C=N/NS(=O)(=O)c3cc(C)ccc3C)c3ccccc3c2=O)cc1OC | -70 | -449 | -117 | -6 | 114*
Cc1ccc(CCC(=O)Nc2cc(Cl)ccc2Cl)o1 | -7 | 1 | -4 | 1 | 39*
COC(=O)C1=COC(C)C2CN3CCc4c([nH]c5cc(OC)c(OC)cc45)C3CC12 (stereo not given) | -22 | 37 | -2 | 33 | 30*
CCOc1ccc(C=Nc2cccc3ncccc23)cc1 | -13 | -4 | 1 | 2 | -5
CC(C)(C)c1ccc(CC(=O)N2CCC2(C)C(=O)NS(=O)(=O)c2ccc3c(c2)CCO3)cc1 (stereo not given) | . | 8 | . | . | .
CC(=O)Nc1ccc(N=Cc2nc(-c3ccc(C)cc3)oc2O)cc1 | -12 | -14 | 9 | 12 | 38*
COc1ccc(NC(=O)N(C)C[C@@H]2OCc3ccccc3-c3c(n(C)c4ccccc34)C(=O)N([C@H](C)CO)C[C@H]2C)c(OC)c1 | . | -1 | . | . | .
O=C(NC1CCCCC1)c1cccc2c1C(=O)c1ccc(N3CCC(Cc4ccccc4)CC3)cc1S2(=O)=O | -155 | -379 | -5 | 8 | 90*
CC(C)C[C@H]1CN(CCCC[C@H]2CNC(=O)C(=O)N2CC2CCCCC2)C(=O)C(=O)N1Cc1ccccc1 | . | 0 | . | . | .
COc1ccc(CCNC(=O)C2c3ccccc3C(=O)N2CCC(C)C)cc1OC (stereo not given) | -4 | 3 | 4 | 0 | -3
O=C1C=C(O)c2c(O)cc(O)c(O)c2C1=O | 31* | -3 | 19* | 117* | -44
CCN1/C(=C/c2ccc3cc(C)ccc3[n+]2CC)Sc2ccccc21 | -52 | -178 | -37 | -74 | 47*
CCn1ncc(Br)c1C(=O)Nc1ccc(C(C)C)cc1 | 0 | 6 | -1 | -2 | -9
C=CCN1C=CC(=O)[C@@H](OC(=O)Nc2ccc(Br)cc2)[C@H]1c1ccccc1Br | -1 | 7 | -3 | 1 | -8
CC(C)C(NS(=O)(=O)c1ccccc1)C(=O)N1CCN(C(=O)c2ccco2)CC1 (stereo not given) | 2 | 4 | -5 | -2 | 2
Cn1c(NC(=O)CCC2CCCCC2)cc(=O)n(C)c1=O | -5 | -2 | 4 | 0 | 0
SMILES | RTF Ca sens inh | eLon inh | Keap1 Nrf2 FP | LANA DNA inh | RTF Ca sens act
Oc1cccc(/C=N/NC(=S)Nc2cccnc2)c1O | -7 | 0 | -3 | 0 | -4
Cc1ccc(SCCC(=O)Nc2ccccc2Br)cc1 | 6 | 0 | -2 | 1 | 1
CCN(CC)c1ccc(/C=C(\C#N)C(N)=S)cc1 | -282 | -224 | -57 | -9 | 200*
Cc1noc(/C=C/N(C)C)c1S(=O)(=O)N(C)Cc1ccc(F)cc1 | -9 | -40 | -6 | -4 | 3
COc1ccc(N/C=C2\CCOC2=O)cc1 | 1 | 3 | 1 | -2 | 2
COc1ccc(/C(O)=C2/C(=O)C(=O)N(CCCN3CCOCC3)C2c2ccc(N(C)C)cc2)cc1 (stereo not given) | 4 | -5 | -5 | -1 | -5
COc1cccc(/C=C/C(=O)OCC(=O)Nc2ccc(Cl)cn2)c1 | 0 | 14* | -5 | -2 | -2
COc1ccc(/C=c2\s/c(=C/C(=O)c3ccc(C)cc3)[nH]c2=O)cc1OC | -42 | i | -4 | 2 | 30*
CCN(CC)C(=O)C1=C(C)N(Cc2ccc(OC)cc2)C(=O)C(CC(=O)NC(c2ccccc2)c2ccccc2)C1 (stereo not given) | . | -10 | . | . | .
NC(=O)c1ccc[n+]([C@H]2O[C@@H](COP(=O)([O-])OP(=O)(O)OC[C@H]3O[C@@H](n4cnc5c(N)ncnc54)[C@H](O)[C@@H]3O)[C@H](O)[C@@H]2O)c1 | -4 | 22 | -7 | 2 | 6
O=C(O)CCCN1C(=O)/C(=C/c2cn(-c3ccccc3)nc2-c2cccs2)SC1=S | -34 | -92 | -8 | 15 | 31*
O=C(NC(c1ccc(F)cc1)c1ccc2ccccc2n1)C1CCN(CCOc2ccc(F)cc2)CC1 (stereo not given) | . | -4 | . | . | .
COc1cc(/C=C2\SC(=Nc3ccccc3)NC2=O)cc(Cl)c1O | -92 | -489 | -8 | -31 | 63*
CCCCNC(=O)c1ccc2nc(-c3ccco3)c(-c3ccco3)nc2c1 | 3 | 2 | 5 | 1 | -6
O=C(CCN1C(=O)/C(=C/c2ccccc2)SC1=S)NNC(=O)c1cccnc1 | -43 | 2 | 5 | -1 | 35*
CC(C)=CCN1CCN(Cc2cn(C(C)C)c3ccccc23)CC1CCO (stereo not given) | -3 | -5 | -3 | 0 | 1
CC(NC(=O)CSc1ccc(S(=O)(=O)N2CCOCC2)cn1)c1ccc(Cl)cc1Cl (stereo not given) | -9 | -1 | -1 | 0 | 4
CCCCC(=O)Nc1ccc(NC(=O)c2ccc([N+](=O)[O-])cc2)cc1OC | 2 | 4 | -5 | -1 | -1
O=C(NCc1ccc(F)cc1)c1cccc2c1C(=O)c1ccc(N3CCC(Cc4ccccc4)CC3)cc1S2(=O)=O | -441 | -25 | 0 | 28 | 232*
CSc1ccc(OC2(C)CCN(Cc3ccc4c(c3)OCCO4)C2)cc1 (stereo not given) | . | 2 | . | . | .
CC(=O)Oc1ccc2c(c1)Oc1cc(OC(C)=O)ccc1C21OC(=O)c2ccccc21 | i | . | 15* | 168* | +
CCOC(=O)/C(=C\c1ccc(N2CCC(c3ccccc3)=N2)cc1)C(C)=O | -66 | -274 | 0 | 6 | 72*
CC(/C=C/c1ccc(N(C)C)cc1)=N/N=C1/NC(=O)CC(C(=O)Nc2ccc(Cl)cc2)S1 (stereo not given) | -5 | -64 | 1 | 1 | 32*
O=C1/C(=C/c2ccc(N3CCCC3)cc2)NC(=S)N1C1CC1 | -152 | i | -32 | -4 | 56*
CCCCC(=O)Nc1ccc(C(=O)Nc2ccc(OC)cc2[N+](=O)[O-])cc1 | -70 | -99 | -3 | 1 | 81*
c1c2c(cc3sc(N4CCOCC4)nc13)OCCO2 | -4 | 4 | 1 | 1 | 7
CC(=O)Nc1sc(/C(C#N)=C/c2ccc(Cl)c(Cl)c2)nc1-c1ccc(C)cc1 | -24 | -94 | -15 | 1 | 76*
C[n+]1ccc(/C=C/c2c[nH]c3ccc(F)cc23)cc1 | -116 | -289 | -105 | -19 | 102*
COc1ccc(CNCC(O)(c2ccc(Cl)cc2)c2ccc(Cl)cc2)cc1OC | -2 | -5 | -3 | 0 | -2
COc1ccc(C(=O)N/N=C/c2sc3ccccc3c2O)cc1 | -26 | -392 | -76 | -21 | 32*
